Source: PubChem BioAssay (National Center for Advancing Translational Sciences (NCATS))
This is a sample that favours compounds with a hit; in the whole collection about 12% have one here.
SARS PLP yeast: inhibitors of SARS-CoV papain-like protease in yeast; AID 485353; S. cerevisiae expressing SARS-CoV PLpro, growth rescue; 330,000 compounds, 0.19% hits; Potency, µM (highest dose often 32.9 µM), hits mostly activators; calls by dose curve; note: nearly all actives have a fitted effect of over 55% in size
NS1 inh: influenza NS1 inhibition. 270,000 compounds, 0.4% hits. Potency, µM (titrated, usually from 46.1 µM). AID 2326; calls by dose curve; note: actives are rising curves; nearly all actives have a fitted effect of over 50% in size
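Read-out: OD600 growth recovery of NS1-expressing budding yeast. Cells grown overnight at 30C in -URA glucose medium, washed, resuspended and diluted 1:100 in 2% galactose assay medium, pH 6.0. Same strain lacking NS1 served as positive control.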
HCV inhibitor: blocks hepatitis C virus; Huh7.5.1 HCVcc-Cre infection, luciferase reporter, 44 h; 340,000 compounds, 3.4% hits; Potency, µM (highest dose often 41.8 µM), actives largely listed as inhibitors
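1,000 cells/well; 4 h culture; + compound; + HCVcc-Cre (~0.5 moi); 44 h; luciferase substrate, RT 15 min; read 15 sec.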
Pf growth 48h: P. falciparum growth inhibition at 48 hours (one generation); P. falciparum luciferase growth in erythrocytes, 48 h; Potency, µM (series often up to 28.7 µM), most hits filed as inhibitors; 310,000 compounds, 5.9% hits
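Compounds are pin-transferred into medium, infected erythrocytes (2% hematocrit, 0.1% parasitemia final) are added, and plates sit one parasite generation at 37 C in 5% CO2. Detection reagent is then added and luminescence measured.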
AMA1-RON2 inh: AMA1-RON2 (P. falciparum) interaction inhibition | AlphaScreen AMA1-biotinylated RON2 peptide binding | 360,000 compounds, 0.2% hits | AID 720542 | Potency, µM (highest dose often 58.2 µM), usual class: inhibitors; note: nearly all actives have a fitted effect of over 45% in size
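AMA1 (3D7) with his tag at 25 nM final met compounds first, then biotinylated RON2 peptide at 25 nM; detection used donor plus acceptor beads, 10 µg/mL apiece, read by AlphaScreen after 30 min at room temperature.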
Pf growth 96h: P. falciparum growth inhibition at 96 hours. P. falciparum luciferase reporter growth, 96 h. Potency, µM (doses to about 28.7 µM), hits mostly inhibitors. 320,000 compounds, 6.9% hits. AID 504834
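Delayed-death screen, second-generation endpoint: infected erythrocytes, 2% hematocrit, 0.05% parasitemia final; 96 hours at 37 C, 5% CO2; luciferase detection reagent; luminescence decrease equals reduced growth.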
Large screens that a line does not name were inactive. Unless noted, calls come from the whole dose curve; as a rule, active = well fitted curve in the direction sought with a large enough effect; inconclusive = small, poorly fitted or top-dose-only effect, or another doubt; inactive = no such curve, though single readings can be large; an effect the other way counts as inactive or inconclusive.

Cc1cc(C)nc(Nc2nc3ccccc3s2)n1	Pf growth 96h 1.7µM (no result: NS1 inh)
COc1cc(C(=O)OCCCN2CCCN(CCCOC(=O)c3cc(OC)c(OC)c(OC)c3)CC2)cc(OC)c1OC	HCV inhibitor 8.91µM, Pf growth 48h 9.53µM (no result: SARS PLP yeast)
N/C(=N\N=Cc1ccc2c(c1)OCO2)NN=Cc1ccc2c(c1)OCO2	none (no result: SARS PLP yeast, NS1 inh, Pf growth 48h, Pf growth 96h)
CCCCCOc1ccc(/C(C)=N/NC2=NCCN2)cc1	HCV inhibitor inconclusive, Pf growth 48h 7.4µM, Pf growth 96h 12µM
CCC(=NCc1ccc(Cl)c(Cl)c1)c1nc(-c2ccco2)oc1O	Pf growth 48h inconclusive, AMA1-RON2 inh inconclusive, Pf growth 96h 11.7µM
O=C(CN(C(=O)CCC(=O)Nc1nccs1)c1cccc(F)c1)NCCc1ccccc1	HCV inhibitor inconclusive
NC(=O)[C@H]1CC2(CC(c3cccc(NC(=O)CC(c4ccccc4)c4ccccc4)c3)=NO2)CN1C(=O)c1ccccc1C(=O)c1ccccc1 (stereo partly specified)	Pf growth 48h 9.3µM, Pf growth 96h 8.3µM
CC(C)=CCc1c(O)cc2oc3c(CC=C(C)C)c(O)c(O)c(CC=C(C)C)c3c(=O)c2c1O	HCV inhibitor inconclusive, Pf growth 48h 13.1µM
O=C(Cn1cc(S(=O)(=O)Cc2cccc(F)c2)c2ccccc21)N1CCOCC1	none
Cc1cc(NCCCn2ccnc2)n2ncc(-c3ccc(Cl)cc3)c2n1	HCV inhibitor 7.1µM
COC(=O)[C@@]12CCCN1[C@H](c1ccc(-c3ccccc3)cc1)[C@@H]1C(=O)N(C)C(=O)[C@@H]12	Pf growth 48h 7.4µM, Pf growth 96h inconclusive (no result: NS1 inh)
CCCCCCOc1ccc(/C(C)=N/NC2=NCCN2)cc1	HCV inhibitor 11µM, Pf growth 48h inconclusive
CSCC[C@H](NC(=O)[C@@H]1Cc2ccccc2CN1)C(=O)Nc1ccc2c(c1)OCCO2	none
CCCCOc1ccc(NC(=O)CN2CCN(CC)CC2)cc1	HCV inhibitor inconclusive
COC1CCCCC1Nc1cc(C)cc(C)c1 (stereo unspecified)	Pf growth 96h 13.1µM (no result: Pf growth 48h)
CC(NC(=O)C1CCC(CNc2c(N3CCCCC3)c(=O)c2=O)CC1)c1ccccc1 (stereo unspecified)	none
N#Cc1ccccc1OCC(=O)Nc1cccc(S(=O)(=O)N2CCCCCC2)c1	HCV inhibitor inconclusive, Pf growth 48h 13µM, Pf growth 96h inconclusive (no result: NS1 inh)
Cc1cc(Br)ccc1OCC(=O)NNC(=O)c1cnccn1	SARS PLP yeast inconclusive, Pf growth 48h inconclusive, Pf growth 96h 12µM
O=C(NCCCc1ccccc1)c1cncc(Br)c1	none
CCOC(=O)c1c(C)oc2c1c1c(c3ccccc32)OCN(Cc2cccnc2)C1	HCV inhibitor 6.3µM, Pf growth 48h inconclusive, Pf growth 96h inconclusive
CC(C)c1ccc(/C=C/c2ccc(=O)n(C)n2)cc1	none (no result: NS1 inh)
Cc1ccc(Oc2cc([N+](=O)[O-])cc3c2C(=O)Nc2ccccc2O3)cc1	HCV inhibitor 12.6µM, Pf growth 48h inconclusive
Cc1nn(-c2ccccc2)c2sc(C(=O)N3CCCCC3)cc12	HCV inhibitor inconclusive (no result: SARS PLP yeast)
Cc1cc(C)cc(N2CCN(C(=O)N3CCOCC3)CC2)c1	Pf growth 96h 6.6µM
O=C(Nc1cccnc1)c1cc(-c2ccccc2O)on1	none
O=c1[nH]c2nc(Br)[nH]c(=O)c2[nH]1	none (no result: SARS PLP yeast, NS1 inh, Pf growth 48h, Pf growth 96h)
O=C(Cn1cccc1C(=O)c1ccccc1)NCc1ccc(Cl)cc1	AMA1-RON2 inh inconclusive (no result: NS1 inh)
COc1ccc(N(CC(=O)N2CCc3ccccc32)S(=O)(=O)c2c(C)nn(C)c2C)cc1	Pf growth 96h 8.28µM (no result: Pf growth 48h)
Cc1ccc(S(=O)(=O)N2CCC(=O)N(C(COCc3cccc(C)c3)C(C)C)CC2)cc1 (stereo unspecified)	HCV inhibitor inconclusive, Pf growth 48h 10µM, Pf growth 96h 13µM
COc1ccc(N2C(=O)[C@@H]3[C@H](C2=O)[C@H]2c4ccccc4C=CN2[C@@H]3C(C)=O)cc1	none
O=C(CCN1CCCCC1)Nc1cccc(Cl)c1	Pf growth 96h inconclusive (no result: Pf growth 48h)
CN(CC(=O)Nc1ccc(F)cc1)C(=O)c1cn(-c2ccccc2)nc1-c1cccs1	HCV inhibitor inconclusive, Pf growth 48h inconclusive, Pf growth 96h inconclusive (no result: NS1 inh)
Cc1ccc(CNS(=O)(=O)c2c(C(=O)N3CCCCC3)c(C)n(C)c2C)cc1	none
Cc1ccc(CNC(=O)C(C)C2Sc3ccccc3NC2=O)cc1 (stereo unspecified)	Pf growth 48h inconclusive, Pf growth 96h inconclusive
